PubChem BioAssay AID651692 (Broad Institute, 2012)
Potency and affinity values are given separately. Activity calls are given as the source filed them.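 Rule for the calls: active = fitted half-maximal concentration for loss of cell signal no higher than twice the top valid tested concentration; inconclusive = flat curve at 30 to 70% inhibition, or poor fit; inactive = flat within 30%, signal rise, or potency above limit.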

Assay: MDA-MB-231 cell growth inhibition, dose response, cytotoxicity control for RAD54 inhibitor project, CellTiter-Glo luminescence, cherry-pick (AID 651692);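 note: more negative values mean stronger loss of viable cell signal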
Conditions: MDA-MB-231 viability, 24 h; series mostly up to 26 µM

Compound	outcome
COc1ccc2c(c1)c1ncn(CCN3CCCC3)c(=O)c1n2C	inactive
COc1cc2nc(N3CCNCC3)nc(N)c2cc1OC	inactive
CNC(C)C#Cc1ccc2oc3cccc(OC)c3c(=O)c2c1 (centres undefined)	inactive
CCOC(=O)c1cnc2c(C)cc(Cl)cc2c1NCCCN1CCOCC1	inactive
COc1cc(NC(=O)c2cccnc2Sc2ccc(C)c(C)c2)cc(OC)c1OC	inactive
CN1CCN(c2ccc(CNC(=O)C3Cc4c(-c5ccc(Cl)cc5)ccnc4O3)cc2)CC1 (centres undefined)	inactive
COC(=O)Nc1nnc(COc2ccccc2)s1	inactive
Nc1c2ccccc2nc2ccccc12	inactive
COc1ccc(-c2cnc3c(NC(C)=O)cc(-c4cccc(C(=O)NCCN(C)C)c4)cn23)cc1OC	inactive
O=C(Nc1cccc(Br)c1)c1cc(S(=O)(=O)N2CCOCC2)cs1	inactive
CN1CCN(c2nc(-c3cccc([N+](=O)[O-])c3)nc3ccccc23)CC1	inactive
NC1CCN(c2c(F)cc3c(=O)c(C(=O)O)cn(C4CC4)c3c2Cl)C1 (centres undefined)	inactive
CCCCN(C)CCNC(=O)c1cc2c(-c3cccc(OC)c3)nn(C)c2s1	inactive
N=c1n(CCN2CCCCC2)c2ccccc2n1CC(=O)c1cccc([N+](=O)[O-])c1	inactive
CCOc1ccc2[nH]c3c(NCCN(C)C)ncnc3c2c1	inactive
CN1CCN(CCNC(=O)c2cc3c(=O)n(C)c4ccccc4c3n2C)CC1	inactive
CCOC(=O)Nc1c2ccccc2nc2ccccc12	inactive
Cc1ccnc(Nc2nc(-c3sc(C)nc3C)cs2)c1	inactive
O=C(CN1CCCC1)Nc1ccc(-c2nc3cc(NC(=O)CN4CCCC4)ccc3o2)cc1	inactive
